PubChem BioAssay AID504465 (National Center for Advancing Translational Sciences (NCATS), 2011)
The whole screen tested about 2,100 compounds, of which about 210 (10%) were called active. Another 53% or so got no clear call; they are omitted. Calls come from the whole dose curve; as a rule, active = well fitted inhibition curve with a large enough effect; inconclusive = small, poorly fitted or top-dose-only effect, or effect the other way; inactive = no such curve, though single readings can be large or run the other way. This is one part of the list. Entries that show only a call come without a potency.

Assay: IN Cell qHTS Assay for Inhibitors of the mTORC1 Signaling Pathway in MEF (Tsc2-/-, p53-/-) Cells: Sytravon; note: nearly all actives have a fitted effect of over 60% in size
Conditions: phospho-rpS6 immunofluorescence, 24 h; series mostly up to 38.3 µM
From the text: NIH Molecular Libraries Probe Production Centers Network [MLPCN] NIH Chemical Genomics Center [NCGC] MLPCN Grant: NS059428-01 Assay Submitter (PI): Blenis, John; Hoffman, Greg; Harvard University NCGC Assay Overview: Thee mammalian target of rapamycin (mTOR) is an intracellular serine/threonine kinase Aberrant regulation of mTOR signaling plays a causative role in a number of human diseases, including cancer, benign tumors such as lymphangioleiomyomatosis (LAM) and Tuberous Sclerosis Complex (TSC), and metabolic diseases such as diabetes and obesity. This project aims to identify inhibitors of ribosomal protein S6 (rpS6) phosphorylation. The phosphorylation of rpS6 is a key event downstream of mTOR activation. The assay uses a phospho-specific antibody of phospho-rpS6 to detect inhibitors of mTOR activation. Mutations in the Tsc1 and Tsc2 genes are the underlying genetic lesions responsible for TSC, causing constitutive activation of the mTORC1 pathway and leading to profound effects on cell metabolism. Aberrant metabolism in cancer has recently received significant attention as a target to develop therapeutic agents in the treatment of cancer1. As Tsc2-/- cells have lost the ability to respond to energy and growth factor deprivation, these cells are unable to properly down regulate cellular biosynthetic processes in response to metabolic stress, and are thus extremely sensitive to glucose deprivation-induced death.2 A central goal of this project is to explore the unique cell survival and metabolic properties of cells with Tsc1 or Tsc2 by screening for compounds that selectively target the Tsc2-/- MEFs by screening both Tsc2-/- and WT MEF cell lines. We hope to better understand these aspects of TSC physiology in order to exploit them for therapeutic benefit.
NCGC IN Cell Assay Protocol: For quantitative high throughput analysis of mTORC1 signaling, we developed a cell-based assay for immuno-fluorescence based detection of rpS6 phosphorylation on the Acumen Explorer that will be used a platform for the primary small molecule screen. Mouse embryonic fibroblasts (MEFs) are cultured in 1536-well plates using DMEM + 10% FBS. Twenty-four hrs after plating, test compounds (solubilized in DMSO) are delivered and incubated with the cells for 24 hrs at 37 degree Celsius. Following the incubation, media with compound is aspirated and the cells are fixed in 4% paraformaldehyde (PFA) containing PBS + 0.2% TX-100. Next, PFA is aspirated, cells are washed two times with PBS plus 0.2% TX-100 and the cells are blocked for 1 hr at room temperature (blocking buffer: LiCOR Blocking Buffer plus 0.2% TX-100). This is followed by aspiration and staining with Alexa-488 conjugated-phospho-rpS6 Ser235/236 antibody for 2 hours at room temperature (Cell Signaling Technology # 4803, 1:50 dilution in blocking buffer). Cells are washed two times with PBS plus 0.2% TX-100, and stained with 10 uM propidium iodide (PI) for 20-25 minutes for cell number measurement (1:500 dilution of Hoescht staining is also added for IN Cell imaging). Active wells which are selected (based on Acumen results) are imaged on the IN Cell 1000 (GE Healthcare) using the D360/40X and HQ480/40X excitation filters for the Hoechst and Alexa-488 cytoplasmic stains, respectively. The fluorescence emission filters used were HQ460/40M and HQ535/50M for the Hoechst and Alexa-488 cytoplasmic stains, respectively. The normalized phospho-S6 staining is calculated as the ratio of […] for the single concentration rapamycin control (7.5 nM) and DMSO columns. […] Inhibition of the pathway is defined based on the normalized phospho-S6 intensity in rapamycin treated cells. Each treatment is reported as the % positive cells in the well, where thresholds are defined by selecting wells with the highest and lowest signal and differentiating between the % non-active and % active populations. […]
Potency is the fitted concentration of half-maximal effect.

SMILES	Potency
CCOc1ccc(NC(=O)c2cc3c(C)nn(-c4ccccc4)c3s2)cc1	14.7 µM (active)
CCOc1ccc(NC(=O)c2cccn(Cc3cccc(Cl)c3)c2=O)cc1	inactive
Cc1cccc(CN2CC=C(c3noc(CCC(=O)Nc4ccc(C)c(F)c4)n3)CC2)c1	inactive
O=C(Nc1ccccc1)N(Cc1ccc2c(c1)OCO2)C1CCN(Cc2ccccc2)CC1	inactive
COc1ccc2nc(NC(=O)c3nc(S(=O)(=O)Cc4cccc(C)c4)ncc3Cl)sc2c1	16.5 µM (active)
O=c1oc2ccccc2cc1-c1cn2cc(Cc3ccc(F)cc3)sc2n1	1.65 µM (active)
Cc1ccc(-n2c(/C=C/c3ccc(Br)s3)nc3ccccc3c2=O)cc1C	inactive
Nc1c(C(=O)Nc2cccc(Br)c2)sc2nc3c(cc12)N1CCC3CC1	inactive
CCc1ccc(-n2nc(C)c3c2NC(=O)CSC3c2ccc(OC)cc2OC)cc1 (centres undefined)	inactive
